Test results: the supplement of paper PMC10849652
Of roughly 8,800 targets only a part is listed; those with a hit were picked by preference. About 0.5% of all pairs of compound and target were hits.

Legend:
Assay in all cases: log2 fold change, soluble protein after heating vs DMSO (PISA); higher = thermal stabilisation; K562 lysate, 10 uM; active = over 0.2 and 3.5 SD of the protein, either way, in both replicates (recomputed)
erlotinib = compound: C#Cc1cccc(Nc2ncnc3cc(OCCOC)c(OCCOC)cc23)c1 [erlotinib]
Outline: (§1)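 Soluble protein was defined as the supernatant remaining after 21,000xg for 90 min, following pooling of heated aliquots and adjustment to 0.5% NP-40 at 4°C. Before that, crude K562 extract at 1 mg/mL protein in PBS pH 7.4 with 1 mM MgCl2 was treated with 10 μM compound for 30 min and heated for 3 min across 48°C-58°C. Quantification used TMTpro 16plex LC-MS/MS with channel sums equalised, and values are log-two fold changes in thermal stability relative to solvent controls from duplicates.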

[1] = compound: C/C(=N\NC(=O)C1=CC(=CC=C1)S(=O)(=O)N2CCOCC2)/C3=C(C=CC(=C3)Cl)O
Outline: as §1

[2] = compound: C1=CC(=CC=C1C2=NC3=C(N2)C=C(C=C3)C(=O)N)OC4=CC=C(C=C4)Cl
Outline: as §1

[3] = compound: C1=CC2=C(C=CC(=C2)/C=C\3/C(=O)NC(=NCC4=CC=CS4)S3)N=C1
Outline: as §1

[4] = compound: C1=CC2=NC=CN=C2C=C1/C=C/3\C(=O)NC(=O)S3
Outline: as §1

[5] = compound: C1=CC=C(C=C1)C2=NC(=C(N2)C3=CC=NC=C3)C4=CC(=C(C=C4)Cl)O
Outline: as §1

[6] = compound: C1=CC=C2C(=C1)C3=NNC4=CC=CC(=C43)C2=O
Outline: as §1

[7] = compound: C1CCN(C1)C(=O)NC2=CC=CC(=C2)NC3=NC=C(C(=N3)NCCC4=CN=CN4)Br
Outline: as §1

[8] = compound: C1CN(CCC1(CC2=CC=C(C=C2)Cl)N)C3=NC=NC4=C3C=CN4
Outline: as §1

IRAK-1-4 Inhibitor I = compound: C1COCCN1CCN2C3=CC=CC=C3N=C2NC(=O)C4=CC(=CC=C4)[N+](=O)[O-] [IRAK-1-4 Inhibitor I]
Outline: as §1

ibrutinib = compound: C=CC(=O)N1CCC[C@@H](n2nc(-c3ccc(Oc4ccccc4)cc3)c3c(N)ncnc32)C1 [ibrutinib]
Outline: as §1

[9] = compound: CC(=O)c1cnc2ccc(-c3cc(Cl)c(O)c(Cl)c3)nc2c1N[C@H]1CC[C@H](CN(C)C)CC1
Outline: as §1

ralimetinib = compound: CC(C)(C)Cn1c(N)nc2ccc(-c3[nH]c(C(C)(C)C)nc3-c3ccc(F)cc3)nc21 [ralimetinib]
Outline: as §1

[10] = compound: CC(C)(O)CC(=O)NCCn1ccc2ncnc(Nc3ccc(Oc4cccc(C(F)(F)F)c4)c(Cl)c3)c21
Outline: as §1

[11] = compound: CC(C)C1=C2N=C(C=C(N2N=C1)NCC3=CC=CC=C3)NCCCCCCN
Outline: as §1

[12] = compound: CC1=C(C(CC(=O)N1)C2=CC=C(C=C2)C(F)(F)F)C(=O)NC3=C(C=C4C(=C3)C=NN4)F
Outline: as §1

[13] = compound: CC1=C(C2=C(C=C1)C(=O)C3=CC=CC=C3N2CCCN)C
Outline: as §1

[14] = compound: CC1=C(C=C(C=C1)NC(=O)C2=CC(=CC=C2)C(C)(C)C#N)NC3=CC4=C(C=C3)N=CN(C4=O)C
Outline: as §1

[15] = compound: CC1=C(C=C(C=C1)NC(=O)C2=CC(=CC=C2)N(C)C)NC(=O)C3=CC=C(C=C3)O
Outline: as §1

[16] = compound: CC1=CC=C(C=C1)SC2=C3C=C(SC3=CN=C2)C(=O)N
Outline: as §1

Measured: log2 fold change

CEPT1 (UniProt Q9Y6K0)
active: [2] -0.216
inactive: erlotinib 0.025 | [1] -0.005 | [3] 0.035 | [4] 0.032 | [5] -0.023 | [6] -0.015 | [7] 0 | [8] 0.081 | IRAK-1-4 Inhibitor I 0.072 | ibrutinib 0.011 | [9] 0.061 | ralimetinib 0.009 | [10] -0.003 | [11] 0.032 | [12] 0.004 | [13] -0.008 | [14] 0.026 | [15] 0 | [16] 0.024

C15orf41 (UniProt Q9Y2V0)
inactive: erlotinib 0.008 | [1] 0.073 | [2] 0.032 | [3] 0.112 | [4] -0.097 | [5] 0.014 | [6] -0.04 | [7] -0.028 | [8] -0.076 | IRAK-1-4 Inhibitor I -0.012 | ibrutinib -0.028 | [9] -0.013 | ralimetinib -0.018 | [10] -0.029 | [11] 0.063 | [12] 0.006 | [13] 0.045 | [14] 0.023 | [15] 0.13 | [16] -0.106

CCDC47 (UniProt Q96A33)
Sequence of UniProt Q96A33 (Q96A33 whole entry, looked up): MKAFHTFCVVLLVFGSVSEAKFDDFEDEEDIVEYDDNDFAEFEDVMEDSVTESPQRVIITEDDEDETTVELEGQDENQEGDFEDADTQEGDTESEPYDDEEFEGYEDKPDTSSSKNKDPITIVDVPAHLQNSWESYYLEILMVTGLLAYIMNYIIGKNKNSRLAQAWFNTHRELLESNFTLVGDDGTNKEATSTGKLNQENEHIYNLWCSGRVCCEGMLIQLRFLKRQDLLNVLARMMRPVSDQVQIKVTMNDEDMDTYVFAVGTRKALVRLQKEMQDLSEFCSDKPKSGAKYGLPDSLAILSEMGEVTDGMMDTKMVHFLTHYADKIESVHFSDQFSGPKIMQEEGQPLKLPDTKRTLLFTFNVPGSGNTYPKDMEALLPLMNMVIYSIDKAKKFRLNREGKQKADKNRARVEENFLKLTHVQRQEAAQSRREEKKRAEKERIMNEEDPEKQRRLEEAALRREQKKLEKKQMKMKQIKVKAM
inactive: erlotinib 0.02 | [1] 0.003 | [2] -0.071 | [3] 0.009 | [4] 0.022 | [5] -0.03 | [6] -0.093 | [7] -0.007 | [8] 0.024 | IRAK-1-4 Inhibitor I 0.003 | ibrutinib 0 | [9] 0.002 | ralimetinib 0.01 | [10] -0.063 | [11] -0.042 | [12] 0.044 | [13] -0.002 | [14] 0.041 | [15] 0.045 | [16] -0.013

CDK11B (UniProt P21127)
active: [9] 0.438
inactive: erlotinib 0.01 | [1] 0.025 | [2] -0.029 | [3] 0.008 | [4] -0.018 | [5] 0.017 | [6] -0.049 | [7] -0.016 | [8] -0.003 | IRAK-1-4 Inhibitor I -0.021 | ibrutinib -0.008 | ralimetinib 0.028 | [10] 0.034 | [11] 0.01 | [12] -0.027 | [13] -0.011 | [14] 0 | [15] 0.01 | [16] 0.003

CHCHD4 isoform 2 (UniProt Q8N4Q1)
Sequence of UniProt Q8N4Q1 (Q8N4Q1 whole entry, looked up): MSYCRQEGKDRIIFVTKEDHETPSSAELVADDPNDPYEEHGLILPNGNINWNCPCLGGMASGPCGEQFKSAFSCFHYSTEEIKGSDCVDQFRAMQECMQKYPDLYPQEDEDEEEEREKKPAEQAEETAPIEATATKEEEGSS
inactive: erlotinib -0.069 | [1] -0.06 | [2] -0.068 | [3] -0.028 | [4] -0.111 | [5] -0.018 | [6] -0.073 | [7] -0.044 | [8] 0.009 | IRAK-1-4 Inhibitor I 0.016 | ibrutinib 0.076 | [9] -0.041 | ralimetinib 0.034 | [10] -0.091 | [11] -0.015 | [12] 0.076 | [13] 0.002 | [14] 0.039 | [15] 0 | [16] 0.013

CAMKK2 (UniProt Q96RR4)
Sequence of UniProt Q96RR4 (Q96RR4 whole entry, looked up): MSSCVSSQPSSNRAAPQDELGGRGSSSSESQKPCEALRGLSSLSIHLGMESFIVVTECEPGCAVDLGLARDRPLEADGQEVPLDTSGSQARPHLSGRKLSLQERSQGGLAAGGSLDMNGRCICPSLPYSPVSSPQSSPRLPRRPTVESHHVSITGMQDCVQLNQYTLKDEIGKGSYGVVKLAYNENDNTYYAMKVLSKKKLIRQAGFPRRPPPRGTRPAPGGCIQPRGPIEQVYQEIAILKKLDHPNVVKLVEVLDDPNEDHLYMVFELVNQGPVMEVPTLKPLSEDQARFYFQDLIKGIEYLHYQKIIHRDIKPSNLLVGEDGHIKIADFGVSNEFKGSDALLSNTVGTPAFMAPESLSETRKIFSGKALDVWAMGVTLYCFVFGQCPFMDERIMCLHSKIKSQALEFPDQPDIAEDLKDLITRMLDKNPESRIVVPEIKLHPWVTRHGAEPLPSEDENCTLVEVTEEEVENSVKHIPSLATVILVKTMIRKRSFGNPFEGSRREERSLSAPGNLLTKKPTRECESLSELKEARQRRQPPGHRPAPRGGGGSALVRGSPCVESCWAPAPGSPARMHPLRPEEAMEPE
inactive: erlotinib -0.033 | [1] -0.028 | [2] -0.045 | [3] -0.057 | [4] -0.014 | [5] 0.005 | [6] 0.002 | [7] 0.135 | [8] 0.033 | IRAK-1-4 Inhibitor I -0.027 | ibrutinib 0.052 | ralimetinib 0.035 | [10] -0.005 | [11] 0.019 | [12] -0.011 | [13] -0.005 | [14] -0.031 | [15] 0.005 | [16] 0.014
active: [9] 0.231

CAMK1 (UniProt Q14012)
inactive: erlotinib -0.014 | [1] -0.145 | [2] 0.008 | [3] 0 | [4] 0.037 | [5] -0.011 | [6] 0.135 | [7] 0 | [8] 0.016 | IRAK-1-4 Inhibitor I 0.107 | ibrutinib 0.017 | [9] 0.009 | ralimetinib 0.004 | [10] -0.144 | [11] -0.017 | [12] -0.034 | [13] -0.003 | [14] 0.016 | [15] -0.027 | [16] 0.008

AURKAIP1 (UniProt Q9NWT8)
inactive: erlotinib -0.062 | [1] -0.093 | [2] 0.046 | [3] -0.031 | [4] -0.019 | [6] 0.025 | [7] -0.032 | [8] 0.064 | IRAK-1-4 Inhibitor I 0.095 | ibrutinib -0.055 | [9] -0.095 | ralimetinib -0.363 | [10] -0.222 | [11] 0.021 | [12] 0.029 | [13] -0.012 | [14] 0.135 | [16] -0.013
active: [5] 0.432 | [15] -0.417

CASP6 (UniProt P55212)
Sequence of UniProt P55212 (P55212 whole entry, looked up): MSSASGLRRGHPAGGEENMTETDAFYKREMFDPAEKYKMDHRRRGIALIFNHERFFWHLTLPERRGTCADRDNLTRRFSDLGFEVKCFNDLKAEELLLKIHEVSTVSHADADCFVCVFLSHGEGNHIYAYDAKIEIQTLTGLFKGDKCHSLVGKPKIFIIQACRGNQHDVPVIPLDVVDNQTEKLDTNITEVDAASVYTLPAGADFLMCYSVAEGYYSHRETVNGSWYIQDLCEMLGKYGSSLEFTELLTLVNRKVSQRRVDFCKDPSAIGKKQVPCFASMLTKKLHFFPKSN
inactive: erlotinib -0.006 | [1] 0.031 | [2] -0.006 | [3] -0.004 | [4] 0.006 | [5] 0 | [6] -0.005 | [7] 0.012 | [8] 0.017 | IRAK-1-4 Inhibitor I 0.015 | ibrutinib -0.029 | [9] 0.034 | ralimetinib 0.074 | [10] 0.011 | [11] -0.042 | [12] -0.012 | [13] 0.005 | [14] -0.003 | [15] -0.02 | [16] -0.008

CDC7 (UniProt O00311)
active: [4] -0.324
inactive: erlotinib -0.032 | [1] 0.038 | [2] 0.038 | [3] -0.109 | [5] -0.006 | [6] -0.027 | [7] -0.003 | [8] -0.096 | IRAK-1-4 Inhibitor I 0.032 | ibrutinib 0.04 | [9] 0.09 | ralimetinib 0.014 | [10] 0.028 | [11] 0.047 | [12] 0.066 | [13] -0.011 | [14] 0.05 | [15] -0.002 | [16] -0.07

ATP9B (UniProt O43861)
Sequence of UniProt O43861 (O43861 whole entry, looked up): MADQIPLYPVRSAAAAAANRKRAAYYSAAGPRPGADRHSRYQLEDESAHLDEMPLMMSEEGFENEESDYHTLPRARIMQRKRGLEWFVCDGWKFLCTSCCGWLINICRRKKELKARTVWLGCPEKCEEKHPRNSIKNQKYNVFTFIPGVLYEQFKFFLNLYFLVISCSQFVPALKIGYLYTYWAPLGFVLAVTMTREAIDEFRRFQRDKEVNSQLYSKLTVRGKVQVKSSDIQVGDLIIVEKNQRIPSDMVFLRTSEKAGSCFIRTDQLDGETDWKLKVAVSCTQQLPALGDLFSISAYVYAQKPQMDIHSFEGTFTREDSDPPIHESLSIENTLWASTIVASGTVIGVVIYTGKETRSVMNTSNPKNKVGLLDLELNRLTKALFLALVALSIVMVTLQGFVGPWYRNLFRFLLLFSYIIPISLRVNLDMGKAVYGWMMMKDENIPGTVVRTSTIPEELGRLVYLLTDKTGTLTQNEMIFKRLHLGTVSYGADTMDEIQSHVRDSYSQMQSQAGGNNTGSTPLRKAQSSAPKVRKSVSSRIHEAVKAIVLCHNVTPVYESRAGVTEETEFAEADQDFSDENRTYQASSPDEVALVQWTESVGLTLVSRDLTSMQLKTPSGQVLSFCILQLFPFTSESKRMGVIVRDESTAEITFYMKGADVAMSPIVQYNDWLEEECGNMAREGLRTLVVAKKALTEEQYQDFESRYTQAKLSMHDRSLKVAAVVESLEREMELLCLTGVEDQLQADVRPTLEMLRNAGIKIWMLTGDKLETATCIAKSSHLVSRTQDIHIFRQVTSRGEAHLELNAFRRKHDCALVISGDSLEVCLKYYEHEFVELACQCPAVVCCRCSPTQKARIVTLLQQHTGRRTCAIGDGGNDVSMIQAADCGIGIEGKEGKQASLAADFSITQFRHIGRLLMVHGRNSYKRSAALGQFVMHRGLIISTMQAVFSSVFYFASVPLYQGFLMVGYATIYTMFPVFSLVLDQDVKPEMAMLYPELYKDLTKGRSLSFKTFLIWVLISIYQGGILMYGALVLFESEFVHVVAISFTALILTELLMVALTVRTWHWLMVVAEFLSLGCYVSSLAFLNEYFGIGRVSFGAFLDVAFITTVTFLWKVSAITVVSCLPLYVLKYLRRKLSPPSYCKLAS
inactive: erlotinib 0.008 | [1] -0.057 | [2] 0.034 | [3] 0.175 | [4] -0.07 | [5] 0.031 | [6] 0.081 | [7] 0.027 | [8] -0.103 | IRAK-1-4 Inhibitor I -0.037 | ibrutinib -0.156 | [9] 0.08 | ralimetinib -0.044 | [10] -0.053 | [11] -0.021 | [12] 0.225 | [13] 0.049 | [14] 0 | [15] 0.079 | [16] -0.054

CFDP1 (UniProt Q9UEE9)
Sequence of UniProt Q9UEE9 (Q9UEE9 whole entry, looked up): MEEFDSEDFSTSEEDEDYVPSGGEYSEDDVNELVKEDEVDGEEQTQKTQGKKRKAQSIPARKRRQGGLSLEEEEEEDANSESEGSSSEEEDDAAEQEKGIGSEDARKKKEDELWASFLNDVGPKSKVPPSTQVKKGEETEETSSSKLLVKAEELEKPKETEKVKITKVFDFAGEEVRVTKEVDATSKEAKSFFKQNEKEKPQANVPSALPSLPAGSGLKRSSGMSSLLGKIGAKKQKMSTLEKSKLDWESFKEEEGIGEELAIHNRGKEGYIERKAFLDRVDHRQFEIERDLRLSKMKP
inactive: erlotinib -0.027 | [1] -0.023 | [2] 0.067 | [3] -0.024 | [4] -0.02 | [5] -0.004 | [6] 0.033 | [7] -0.03 | [8] 0.011 | IRAK-1-4 Inhibitor I -0.017 | ibrutinib 0.032 | [9] 0.014 | ralimetinib 0.051 | [10] -0.015 | [11] -0.052 | [12] -0.014 | [13] -0.027 | [14] 0.021 | [15] 0.027 | [16] -0.012

CDK5RAP2 (UniProt Q96SN8)
Sequence of UniProt Q96SN8 (Q96SN8 whole entry, looked up): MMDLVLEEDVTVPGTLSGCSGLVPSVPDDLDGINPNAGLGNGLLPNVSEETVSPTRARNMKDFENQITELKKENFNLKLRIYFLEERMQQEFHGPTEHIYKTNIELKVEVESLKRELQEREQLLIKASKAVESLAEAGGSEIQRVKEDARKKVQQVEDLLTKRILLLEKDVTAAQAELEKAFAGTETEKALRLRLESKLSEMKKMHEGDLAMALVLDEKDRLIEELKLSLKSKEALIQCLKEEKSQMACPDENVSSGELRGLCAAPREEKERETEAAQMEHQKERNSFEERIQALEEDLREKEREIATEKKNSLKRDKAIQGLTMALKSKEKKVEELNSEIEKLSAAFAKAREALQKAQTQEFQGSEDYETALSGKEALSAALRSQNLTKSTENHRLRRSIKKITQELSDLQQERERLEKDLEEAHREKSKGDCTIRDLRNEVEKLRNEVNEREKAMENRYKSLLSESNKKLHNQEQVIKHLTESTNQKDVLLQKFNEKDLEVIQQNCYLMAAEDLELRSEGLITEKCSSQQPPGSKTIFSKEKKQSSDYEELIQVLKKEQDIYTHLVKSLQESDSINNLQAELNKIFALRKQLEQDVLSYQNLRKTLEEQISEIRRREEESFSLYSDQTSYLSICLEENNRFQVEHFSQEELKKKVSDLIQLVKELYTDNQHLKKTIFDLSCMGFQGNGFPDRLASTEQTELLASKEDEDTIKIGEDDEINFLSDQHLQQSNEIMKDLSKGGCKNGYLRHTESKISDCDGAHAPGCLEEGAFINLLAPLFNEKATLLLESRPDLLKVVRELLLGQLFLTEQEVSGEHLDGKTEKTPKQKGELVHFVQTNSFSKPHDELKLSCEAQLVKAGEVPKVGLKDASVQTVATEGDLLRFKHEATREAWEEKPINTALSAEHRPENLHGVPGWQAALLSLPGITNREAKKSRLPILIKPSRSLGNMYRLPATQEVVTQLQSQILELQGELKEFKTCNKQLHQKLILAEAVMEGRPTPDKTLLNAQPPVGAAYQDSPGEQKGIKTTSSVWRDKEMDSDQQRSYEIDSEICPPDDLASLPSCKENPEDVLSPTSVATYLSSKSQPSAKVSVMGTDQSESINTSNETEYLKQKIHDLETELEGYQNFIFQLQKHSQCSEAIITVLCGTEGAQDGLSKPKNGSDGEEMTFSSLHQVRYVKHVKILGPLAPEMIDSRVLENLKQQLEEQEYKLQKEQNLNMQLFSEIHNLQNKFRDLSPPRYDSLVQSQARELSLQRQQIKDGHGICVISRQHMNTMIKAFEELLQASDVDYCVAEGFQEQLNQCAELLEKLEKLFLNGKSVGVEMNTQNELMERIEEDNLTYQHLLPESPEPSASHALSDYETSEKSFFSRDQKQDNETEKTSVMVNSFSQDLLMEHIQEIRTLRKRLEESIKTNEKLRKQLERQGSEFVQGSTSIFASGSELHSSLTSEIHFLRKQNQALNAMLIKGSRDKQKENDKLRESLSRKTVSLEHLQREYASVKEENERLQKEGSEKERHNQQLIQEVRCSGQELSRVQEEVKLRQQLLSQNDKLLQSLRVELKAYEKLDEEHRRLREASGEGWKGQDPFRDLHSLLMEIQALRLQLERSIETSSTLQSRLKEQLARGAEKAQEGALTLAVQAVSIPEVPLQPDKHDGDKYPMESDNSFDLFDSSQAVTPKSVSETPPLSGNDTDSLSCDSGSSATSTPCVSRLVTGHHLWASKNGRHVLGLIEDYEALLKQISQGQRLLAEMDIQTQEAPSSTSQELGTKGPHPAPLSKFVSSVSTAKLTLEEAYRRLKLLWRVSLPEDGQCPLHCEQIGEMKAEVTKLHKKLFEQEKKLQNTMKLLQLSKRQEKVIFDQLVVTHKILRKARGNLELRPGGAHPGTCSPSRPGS
active: [9] 0.268
inactive: erlotinib 0.037 | [1] 0.159 | [2] -0.021 | [3] -0.008 | [4] -0.09 | [5] -0.011 | [6] -0.025 | [7] -0.016 | [8] 0.001 | IRAK-1-4 Inhibitor I -0.026 | ibrutinib -0.022 | ralimetinib -0.006 | [10] 0.01 | [11] -0.019 | [12] -0.001 | [13] -0.044 | [14] -0.007 | [15] 0.003 | [16] 0.067

CDK9 isoform 2 (UniProt P50750)
inactive: erlotinib -0.055 | [1] -0.054 | [2] 0.195 | [3] 0.019 | [4] 0.02 | [5] -0.01 | [6] 0.019 | [7] 0.102 | [8] 0.005 | IRAK-1-4 Inhibitor I -0.002 | ibrutinib -0.042 | [9] 0.269 | ralimetinib 0.013 | [10] 0.026 | [11] -0.092 | [12] -0.026 | [13] -0.021 | [14] -0.032 | [15] 0.004 | [16] -0.021

ATP2B4 (UniProt P23634)
inactive: erlotinib 0.021 | [1] 0.023 | [2] 0.012 | [3] 0.024 | [4] 0.019 | [5] -0.015 | [6] -0.018 | [7] 0.017 | [8] 0.045 | IRAK-1-4 Inhibitor I -0.028 | ibrutinib 0.06 | [9] -0.026 | ralimetinib -0.056 | [10] -0.029 | [11] -0.018 | [12] 0.033 | [13] -0.034 | [14] 0.089 | [15] 0.051 | [16] -0.003

C18orf32 (UniProt Q8TCD1)
Sequence of UniProt Q8TCD1 (Q8TCD1 whole entry, looked up): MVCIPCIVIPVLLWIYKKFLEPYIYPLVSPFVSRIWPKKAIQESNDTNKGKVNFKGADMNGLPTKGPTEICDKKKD
inactive: erlotinib 0.089 | [1] 0.126 | [2] 0.009 | [3] -0.06 | [4] -0.026 | [5] 0.011 | [6] 0.003 | [7] -0.049 | [8] -0.032 | IRAK-1-4 Inhibitor I -0.026 | ibrutinib 0.069 | [9] -0.014 | ralimetinib 0.053 | [10] -0.048 | [11] -0.069 | [12] -0.078 | [13] -0.021 | [14] 0.074 | [15] -0.056 | [16] 0.032
